Consider 23 compounds from PubChem BioAssay (NCATS).

“And” between values parts separate entries of the source, which are not always exact repeats. Equal entries are not always repeated. A number with no mark means an inactive call. Records with an inconclusive call do not appear. The source made the active and inactive calls. Unless noted, calls follow the shape of the dose curve; as a rule, active = well fitted inhibition curve with a large enough effect; inconclusive = small, poorly fitted or top-dose-only effect; inactive = flat fitted curve, though single readings scatter.

Assay [1] can be described thus: Drug repurposing screens with cells derived from glioblastoma tumor samples (AID 1345199). Also: nearly all actives have a fitted effect of over 40% in size. Also: potency is read from the fitted curve at half-maximal effect. As to activity, negative = cell killing: % is scaled to controls: 0 for no effect and ±100 for the full control effect. The following applies: GBM patient neurospheres viability, ATP luminescence, 48 h. In short, it runs like this:
(§1)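 Primary testing used CD133+ neurospheres from four GBM patients, seven concentrations, 48 h exposure and ATP-based viability; confirmation added three slower-growing patient lines.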

For assay [2], the system named is astro (control astrocytes). The assay is described as above. Conditions: viability, ATP luminescence, 48 h; series mostly up to 45.9 µM. In short, it runs like this: as §1
A short description of assay [3]: qHTS assay for small molecule activators of the human pregnane X receptor (PXR) signaling pathway (AID 720659; call rule not given here; also: 0% is about no effect). Conditions: DPX-2 HepG2 CYP3A4-luciferase, 24 h; series mostly up to 92.3 µM. On the technique in general: qHTS replaces the single test concentration by a dilution series.
The target of assay [4] is Nuclear receptor subfamily 1 group I member 2 (Rattus norvegicus) (UniProt Q9R1A7). Description: qHTS assay for small molecule activators of the rat pregnane X receptor (rPXR) signaling pathway (AID 651751; call rule not given here; also: 0% is about no effect). The following applies: rPXR reporter cells, luciferase (One-Glo), 24 h.
Setting [5] is: at 45.9 µM (top of the series), tumour line B.
[6] abbreviates: at 45.9 µM (top of the series), tumour line D.
The mark [7] stands for this setting: at 46.1 µM (top of the series), tumour line C.
The mark [8] stands for this setting: at 20 µM (top of the series), tumour line C.
Where [9] appears, read: at 21.2 µM (top of the series), tumour line B.
Setting [10] is: at 21.2 µM (top of the series), tumour line D.
The mark [11] stands for this setting: at 46 µM (top of the series), tumour line A.

Sequence of Nuclear receptor subfamily 1 group I member 2 (Rattus norvegicus) (Q9R1A7 whole entry, looked up): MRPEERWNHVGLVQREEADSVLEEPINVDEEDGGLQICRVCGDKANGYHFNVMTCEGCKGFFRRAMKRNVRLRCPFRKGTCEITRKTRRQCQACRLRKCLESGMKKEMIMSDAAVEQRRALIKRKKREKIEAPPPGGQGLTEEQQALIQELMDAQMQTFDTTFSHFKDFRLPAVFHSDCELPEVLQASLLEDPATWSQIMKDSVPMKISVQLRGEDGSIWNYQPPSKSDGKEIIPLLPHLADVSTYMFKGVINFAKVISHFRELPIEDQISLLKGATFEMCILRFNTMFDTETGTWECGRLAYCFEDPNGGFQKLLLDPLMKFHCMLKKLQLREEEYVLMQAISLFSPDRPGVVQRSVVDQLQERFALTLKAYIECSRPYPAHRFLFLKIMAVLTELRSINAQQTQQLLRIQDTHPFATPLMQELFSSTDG

`O=C(NC(=O)c1c(F)cccc1F)Nc1ccc(Cl)c(Oc2ncc(C(F)(F)F)cc2Cl)c1`: the activity, negative = cell killing in assay [1] (setting [5]) was -0.522%; in assay [1] (setting [6]) it was -21.9%; in assay [1] (setting [7]) it was -19.8%. In assay [2], the Potency entry was “inactive”.

As to `COC(=O)[C@@H]1[C@H]2CC[C@@H](C[C@H]1OC(=O)c1ccccc1)N2C`, the activity, negative = cell killing in assay [1] (setting [5]) was -0.119%; in assay [1] (setting [6]), 4.05%; in assay [1] (setting [7]) it was -3.81%. The Potency result in assay [2] was “inactive”.

`CC(=O)O[C@H]1CC[C@H]2[C@@H]3CCC4=CC(=O)CCC4=C3C=C[C@]12C`: the values for the activity, negative = cell killing in assay [1] (setting [5]), in assay [1] (setting [6]) and in assay [1] (setting [7]) were -12.7%, -6.7% and -16.1%, respectively. The Potency entry in assay [2] was “inactive”.

In the case of `C[N+]1(C)CCCCC1COC(=O)C(O)(c1ccccc1)c1ccccc1` (configuration not stated), the activity, negative = cell killing in assay [1] (setting [5]) is -0.912%; in assay [1] (setting [6]) it was -3.36%; in assay [1] (setting [7]) it was -16.5%. In addition, the Potency result in assay [2] is “inactive”.

Regarding `C=CCC1(C(C)CCC)C(=O)N=C(S)NC1=O` (configuration not stated), the figures for the activity, negative = cell killing in assay [1] (setting [5]), in assay [1] (setting [6]) and in assay [1] (setting [7]) were -7.88%, -15.2% and -10.6%, respectively. Also, in assay [2], the Potency result is “inactive”.

In the case of `O=C1CN(O)C(c2ccccc2)=c2cc(Cl)ccc2=N1`, the activity, negative = cell killing in assay [1] (setting [5]) was -13.2%; in assay [1] (setting [6]), -10.4%; in assay [1] (setting [7]), -13.2%. In assay [2], the Potency entry is “inactive”.

In the case of `CCNC1(c2cccs2)CCCCC1=O` (configuration not stated), the activity, negative = cell killing is -10.7% in assay [1] (setting [8]), 2.65% in assay [1] (setting [9]) and -6.43% in assay [1] (setting [10]). In addition, the Potency result in assay [2] is “inactive”.

`ClC(Cl)(Cl)Cl`: the activity, negative = cell killing in assay [1] (setting [5]) was -3.78%; in assay [1] (setting [6]), 4.09%; in assay [1] (setting [11]), -14.3%; in assay [1] (setting [7]), -6.14%. For the same compound, the Potency entry in assay [2] was “inactive”. Moreover, the outcome in assay [3] was inactive.

On to `[2H]C([2H])([2H])[C@H](N)Cc1ccccc1`, for which the activity, negative = cell killing in assay [1] (setting [5]) was -8.74%; in assay [1] (setting [6]), -8.54%; in assay [1] (setting [7]), -22.7%. Moreover, in assay [2], the Potency result was “inactive”.

In the case of `CN[C@H]1C[C@@H](N)[C@H](O)[C@@H](O[C@@H]2O[C@H](CO)[C@H](O)[C@@H]3OC4(O[C@H]23)O[C@H](C(N)CO)[C@H](O)[C@H](O)[C@H]4O)[C@@H]1O` (some centres not stated), the activity, negative = cell killing in assay [1] (setting [6]) was -24.2%; in assay [1] (setting [11]) it was -23.6%; in assay [1] (setting [7]), 9% and -3.99%. Further, the Potency entry in assay [2] is “inactive”.

In the case of `O=C(CCl)c1ccc(Oc2ccc(C(=O)CCl)cc2)cc1`, the activity, negative = cell killing in assay [1] (setting [5]) is -24.4%; in assay [1] (setting [6]) it was -6.59%; in assay [1] (setting [7]), -8.36%. Also, the Potency result in assay [2] is “inactive”.

For the compound `O=Cc1ccco1`, the activity, negative = cell killing is -3.46% in assay [1] (setting [5]), 2.23% in assay [1] (setting [6]), -6.89% in assay [1] (setting [11]) and -7% in assay [1] (setting [7]). Further, the Potency entry in assay [2] is “inactive”. The max response in assay [4] is 4.33%. In addition, in assay [3], the call was inactive.

As for `COc1ccc(OC)c([C@@H](O)[C@H](C)N)c1`, the results for the activity, negative = cell killing in assay [1] (setting [5]), in assay [1] (setting [6]) and in assay [1] (setting [7]) were -15.8%, -1.31% and -18.1%, respectively. In addition, the Potency entry in assay [2] is “inactive”.

Consider `O=C(NCNC(=O)NC1C(=O)NC(=O)N1CO)NC1C(=O)NC(=O)N1CO` (configuration not stated), for which the activity, negative = cell killing in assay [1] (setting [5]) is -11.9%; in assay [1] (setting [6]) it was 3.73%; in assay [1] (setting [7]) it was -7.65%. Also, in assay [2], the Potency result was “inactive”.

For `c1ccc2sc(SNC3CCCCC3)nc2c1`, the activity, negative = cell killing in assay [1] (setting [5]) is -13.7%; in assay [1] (setting [6]), -11.7%; in assay [1] (setting [7]), -8.99%. For the same compound, in assay [2], the Potency entry is “inactive”.

For `CC(Cc1ccccc1)NC=O` (configuration not stated), the activity, negative = cell killing in assay [1] (setting [5]) is -10.4%; in assay [1] (setting [6]) it was 2.52%; in assay [1] (setting [7]) it was -28.9%. Moreover, in assay [2], the Potency result was “inactive”.

`C[C@]12CCC(=O)C[C@@H]1CC[C@@H]1[C@@H]2CC[C@]2(C)[C@@H](O)CC[C@@H]12`: the values for the activity, negative = cell killing in assay [1] (setting [5]), in assay [1] (setting [6]) and in assay [1] (setting [7]) were -19.9%, -25.4% and -25.5%, respectively. In assay [1] (tumour line A), the Potency is 12.6 µM (active). In addition, in assay [4], the max response was 6.67% and 13%.

In the case of `C[C@]12CCC(=O)C=C1C=C[C@@H]1[C@@H]2CC[C@@]2(C)[C@H]1CC[C@@]2(O)CCC(=O)O`, the activity, negative = cell killing in assay [1] (setting [8]) was 15.7%; in assay [1] (setting [9]) it was -2.69%; in assay [1] (setting [10]), -8.65%. Besides, in assay [2], the Potency result is “inactive”.

In the case of `CCC(=O)O[C@]1(c2ccccc2)CCN(C)C[C@H]1C`, the activity, negative = cell killing was -13.3% in assay [1] (setting [5]), -17.1% in assay [1] (setting [6]) and -18.2% in assay [1] (setting [7]). Further, the Potency entry in assay [2] was “inactive”.

Regarding `O=C1CCCCC1CN1CCCCC1` (configuration not stated), the activity, negative = cell killing in assay [1] (setting [5]) was -12.3%; in assay [1] (setting [6]) it was 4.04%; in assay [1] (setting [7]), -15.7%. Also, in assay [2], the Potency result is “inactive”.

Regarding `CCC(=O)O[C@@](Cc1ccccc1)(c1ccccc1)[C@@H](C)CN(C)C`, the activity, negative = cell killing is 2.51% in assay [1] (setting [8]), -6.39% in assay [1] (setting [9]) and -21.4% in assay [1] (setting [10]). Further, in assay [2], the Potency result is “inactive”.

Regarding `O=C(CS(=O)C(c1ccccc1)c1ccccc1)NO` (configuration not stated), the activity, negative = cell killing in assay [1] (setting [5]) was -1.04%; in assay [1] (setting [11]) it was -19.6%; in assay [1] (setting [7]) it was -22%. Also, the Potency entry in assay [2] is “inactive”.

For `O=C1OC2(c3cc(Br)c(O)cc3Oc3c2cc(Br)c(O)[c]3[Hg])c2ccccc21` (configuration not stated), the activity, negative = cell killing in assay [1] (setting [8]) was -9.78%. The Potency in assay [1] (tumour line A) is 14.1 µM (active). The Potency entry in assay [2] was “inactive”.
